This is an account of results in PubChem BioAssay (NCATS).

Molecules are shown by their SMILES. Records with an inconclusive call do not appear. Activity calls are given as the source filed them. Unless noted, the call rests on the fitted dose curve; in most records, active means well fitted curve in the direction sought with a large enough effect; inconclusive means small, poorly fitted or top-dose-only effect, or another doubt; inactive means no such curve, though single readings can be large; an effect the other way counts as inactive or inconclusive.

Experiment [1] can be described thus: NCATS anti-infectives library activity on HEK293 viability as a counter-qHTS vs the C. elegans viability qHTS (AID 1745854).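 Further: HEK293 cells exposed to compounds for 24 hr before the viability read; on the % scale 0 is the no-effect control and ±100 the full control effect.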 The procedure, abridged:
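Cytotoxicity in human HEK293 cells is measured by ATP-dependent CellTiter-Glo luminescence following a 24 hr incubation with titrated library compounds at 37C. Top final concentration is 41.7 uM.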
(Quantitative high-throughput screening tests each substance at several concentrations.)

Experiment [2] concerns the target Catechol O-methyltransferase (Homo sapiens) (UniProt P21964). Briefly: Confirmatory Screen for Target Class Profiling of Small Molecule Inhibitors of Methyltransferases (AID 1745852). Particulars: MTase-Glo luminescence, SAH detection, recombinant enzyme; measured here: COMT max response; stronger effect = lower value.
For experiment [3], the target named is Guanidinoacetate N-methyltransferase (Homo sapiens) (UniProt Q14353). The experiment is described as above. Particulars: MTase-Glo luminescence, SAH detection, recombinant enzyme; activity change, negative = inhibition: at 85.7 µM (top of the series) unless noted.
The target in experiment [4] is Nicotinamide N-methyltransferase (Homo sapiens) (UniProt P40261). Described as above. To be noted: MTase-Glo luminescence, SAH detection, recombinant enzyme; measured here: NNMT max response; stronger effect = lower value.
Experiment [5] concerns the target Phenylethanolamine N-methyltransferase (Homo sapiens) (UniProt P11086). Described as above. Particulars: MTase-Glo luminescence, SAH detection, recombinant enzyme; measured here: PNMT max response; stronger effect = lower value.
The target of experiment [6] is DNA repair nuclease/redox regulator APEX1 (Homo sapiens) (UniProt P27695). Description: qHTS Validation Assay for Inhibitors of the Human Apurinic/apyrimidinic Endonuclease 1 (APE1) (AID 1705;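 further: TAMRA fluorescence gain over two minutes as APE1 cuts a quenched THF abasic duplex; on the % scale 0 is the no-effect control and ±100 the full control effect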). The procedure, abridged: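 Endonuclease activity of human APE1 is followed as dequenching when the enzyme incises a tetrahydrofuran abasic site in a short duplex labelled 5'-TAMRA/3'-BHQ-2 (50 nM final), after 15 min enzyme–compound preincubation at room temperature.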

Experiment [7] can be described thus: Counterscreen for APE1 Inhibitors: Fluorescent Dye Displacement Validation Assay (AID 1707).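 Further: plate controls were ThO with dsDNA and no compound for no effect and ThO without dsDNA for full effect.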 The procedure, abridged: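 Thiazole Orange displacement from dsDNA: 250 nM ThO with 50 nM TAMRA-labelled abasic-site (tetrahydrofuran) duplex in 50 mM Tris-HCl pH7.5, 50mM NaCl, 2 mM MgCl2, 0.01% Tween-20. Loss of endpoint fluorescence (ex 480 nm, em 540 nm) flags DNA binders.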
(In general: Counterscreens check selectivity or assay interference.)

Experiment [8] deals with Endonuclease 4 (Escherichia coli (strain K12)) (UniProt P0A6C1). Briefly: Counterscreen for APE1 Inhibitors: qHTS Validation Assay for Inhibitors of Endonuclease IV (AID 1708). Further: on the % scale 0 is the no-effect control and ±100 the full control effect. The procedure, abridged: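 Enzymatic AP-site incision assay using a double-stranded THF substrate labelled with TAMRA and BHQ-2; released fluorescence signals activity. Enzyme 2 nM, substrate 50 nM, 15 min compound preincubation.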

Experiment [9] in a line: qHTS for differential inhibitors of proliferation of Plasmodium falciparum line 7G8 (AID 1815).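 Further: potency means the concentration at half of the fitted maximal effect; parasite growth measured after three days of incubation.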
A short description of experiment [10]: qHTS for differential inhibitors of proliferation of Plasmodium falciparum line GB4 (AID 1816).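 Further: parasite growth measured after 72 h incubation.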 Further: potency means the concentration at half of the fitted maximal effect.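 On activity change, negative = inhibition: 0% = vehicle DMSO and -100% = reference inhibitor.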 To be noted: Potency: Plasmodium falciparum GB4 proliferation inhibition.
Experiment [11] in a line: qHTS for differential inhibitors of proliferation of Plasmodium falciparum line D10 (AID 1877).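 Further: parasites grown with compound for 72 h before DNA staining.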 Further: potency means the concentration at half of the fitted maximal effect.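 On activity change, negative = inhibition: plate controls were vehicle wells for no effect and reference inhibitor wells for full effect.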
Experiment [12] is described as follows: qHTS for differential inhibitors of proliferation of Plasmodium falciparum line Dd2 (AID 1882). Further: nearly all actives have a fitted effect of over 65% in size. Further: potency means the concentration at half of the fitted maximal effect.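 On activity change, negative = inhibition: compound exposure of 72 h on infected erythrocytes; plate controls were DMSO vehicle for no effect and 0.29 µM artemisinin for full effect.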 To be noted: Potency: Plasmodium falciparum Dd2 proliferation inhibition. The procedure, abridged:
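SYBR Green I DNA fluorescence read-out, ex 485/em 535 nm. Signals were normalized to 0.29 uM artemisinin and DMSO wells, then corrected using vehicle-only plates flanking each stack. Parasite growth ran 72 h in erythrocytes before lysis.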

Experiment [13] in a line: qHTS for differential inhibitors of proliferation of Plasmodium falciparum line W2 (AID 1883).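 Further: parasites grown with compound for 72 h before lysis and staining.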 Further: potency means the concentration at half of the fitted maximal effect.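 On activity change, negative = inhibition: 0% = vehicle wells and -100% = control inhibitor wells.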 Particulars: Potency: Plasmodium falciparum W2 proliferation inhibition.
Experiment [14] is described as follows: qHTS for differential inhibitors of proliferation of Plasmodium falciparum line HB3 (AID 1886).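 Further: potency means the concentration at half of the fitted maximal effect; parasites grown with compound for 72 h before SYBR Green readout.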 Particulars: Potency: Plasmodium falciparum HB3 proliferation inhibition.
Experiment [15] has as its target Ferritin light chain (Equus caballus) (UniProt P02791). Description: qHTS Validation Assay for Identification of Novel General Anesthetics (AID 2323). Further: on the % scale 0 is the no-effect control and ±100 the full control effect. The procedure, abridged: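 Apoferritin from horse spleen (10 uM) was mixed with 1-aminoanthracene at 50% saturation in PBS, then compounds were added. After 10 min at room temperature, fluorescence was read (ex 380 nm, em 535 nm) and normalized to free-probe and complex controls.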

In experiment [16] the target is ATP-dependent DNA helicase Q1 (Homo sapiens) (UniProt P46063). Briefly: qHTS Validation Assay for Inhibitors of RecQ-Like Dna Helicase 1 (RECQ1) (AID 2353).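 Further: plate controls were DMSO vehicle for no effect and enzyme-free control for full effect.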 The procedure, abridged:
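50 nM RECQ1T1 preincubated 15 min with compound in Tris pH 8.0 buffer with MgCl2, DTT, Tween-20 and 2.5 ug/ml poly(dI-dC); started with 200 nM TAMRA/BHQ-2 forked duplex and 2 mM ATP. Unwinding read as fluorescence (525/598 nm), two reads 2 h apart.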

Experiment [17] is described as follows: Validation screen for inhibitors of Lassa infection (AID 463096; calls by dose curve; further: potency means the concentration at half of the fitted maximal effect).
In experiment [18] the target is M-phase phosphoprotein 8 (Homo sapiens) (UniProt Q99549). Briefly: qHTS Validation Assay for Inhibitors for MPP8 Chromodomain Interactions with Methylated Histone Tails (AID 488949). Further: nearly all actives have a fitted effect of over 55% in size. Further: potency means the concentration at half of the fitted maximal effect. The procedure, abridged: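 Disruption of the preformed MPP8–trimethyl-H3K9 peptide complex (both 50 nM, 30 min, RT) is measured after 30 min compound exposure, using AlphaScreen proximity beads; aurintricarboxylic acid titration serves as plate control.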

In experiment [19] the target is Transient receptor potential cation channel subfamily V member 1 (Homo sapiens) (UniProt Q8NER1). Description: HTS Assay for Compounds that Act as Enhancers of the Vanilloid Receptor 1 (AID 488979). Further: 0% is about no effect. The procedure, abridged:
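Calcium influx kinetics via Fluo-8 (480/520 nm) in TRPV1-expressing cells, 2000/well cultured overnight at 35.5C. Compound-alone read 3 min (agonist phase), followed by EC20 capsaicin challenge for 2 min (enhancer phase).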

Experiment [20] concerns the target Thyrotropin receptor (Homo sapiens) (UniProt P16473). Description: qHTS Assay for Antagonists of the Thyroid Stimulating Hormone Receptor (AID 488980). Further: 0% is about no effect. The procedure, abridged: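 Cells expressing human TSHR (HEK293) are dispensed in HBSS/HEPES containing 70 uM RO 20-1724, compound is added, then TSH at EC80 (4 nM final). Antibody in lysis buffer follows, 30 minutes at room temperature before HTRF detection.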

Experiment [21] addresses Galactokinase (Homo sapiens) (UniProt P51570). Briefly: qHTS Validation Assay for Inhibitors of Human Galactokinase (GALK) (AID 493189). Further: 0% is about no effect. The procedure, abridged: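 Compounds were pin-transferred into ATP buffer, then GALK-galactose mix was added (final 5 nM enzyme, 100 uM galactose, 35 uM ATP). After 1 h at room temperature, remaining ATP was measured luminescently.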
In experiment [22] the target is Rap guanine nucleotide exchange factor 3 (Homo sapiens) (UniProt O95398). Briefly: Confirmatory qHTS for agonist of cAMP-regulated guanine nucleotide exchange factor 3 (EPAC1) (AID 1645881).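 Further: EPAC1 catalysed release of BODIPY-GDP from Rap1B seen as fluorescence loss; 100% = effect of cAMP agonist control; nearly all actives have a fitted effect of over 75% in size.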
For experiment [23], the target named is Rap guanine nucleotide exchange factor 4 (Homo sapiens) (UniProt Q8WZA2). Briefly: Confirmatory qHTS for antagonist of cAMP-regulated guanine nucleotide exchange factor 4 (EPAC2) (AID 1645885). Further: on the % scale 0 is the no-effect control and ±100 the full control effect; nearly all actives have a fitted effect of over 25% in size.
The target in experiment [24] is Rap guanine nucleotide exchange factor 3 (Homo sapiens) (UniProt O95398). Description: Counterscreen qHTS for antagonist of cAMP-regulated guanine nucleotide exchange factor 3 (EPAC1) (AID 1645888).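 Further: fluorescence loss as bound BODIPY-GDP is released from Rap1B; % of control where 0% means no effect.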 The procedure, abridged: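 Rap1B-BODIPY-GDP 250 nM + GDP 50 uM; cpds 7-pt, final 9.74 nM–152 uM (activator mode) or from 7.32 nM upwards (inhibitor mode); RT; FI 480/540 nm at 5 and 30 min, then ± cAMP, reread.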

A short description of experiment [25]: qHTS for differential inhibitors of proliferation of Plasmodium falciparum line 3D7 (AID 1876).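 Further: parasite growth measured after three days of culture; 0% = vehicle wells and -100% = reference inhibitor wells.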
The nature of experiment [26]: qHTS Assay for Modulators of Human Peripheral Myelin Protein 22 (PMP22) Expression/Activity (AID 1967; active means well fitted curve in the direction sought with a large enough effect in the signal ratio; the % refers to the signal ratio;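 further: 0% = untreated cells and 100% end not stated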). The procedure, abridged:
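Quantitative HTS in a mouse Schwann cell line expressing dual click beetle luciferases: Pmp22 promoter (green) and control EF-alpha promoter (red). After 24h treatment, corrected green/red signal ratio gave %Activity relative to untreated cells.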

The nature of experiment [27]: Quantitative high throughput screen for delayed death inhibitors of the malarial parasite plastid, 96 hour incubation (AID 488745).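 Further: luciferase-expressing P. falciparum in erythrocytes at 2% hematocrit and 0.1% parasitemia; on the % scale 0 is the no-effect control and ±100 the full control effect; nearly all actives have a fitted effect of over 70% in size.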 The procedure, abridged: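 Growth of reporter-bearing P. falciparum in red cells is measured after 96 h with compound, covering two erythrocytic cycles. Luminescence from the integrated luciferase serves as the growth signal.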
Experiment [28] can be described thus: Quantitative high throughput screen for delayed death inhibitors of the malarial parasite plastid, 48 hour incubation (AID 488752). Further: on the % scale 0 is the no-effect control and ±100 the full control effect; nearly all actives have a fitted effect of over 65% in size. The procedure, abridged:
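One parasite generation (48 h, 37 C, 5% CO2) of luciferase-reporter P. falciparum in erythrocytes is run with test compound; decreased luminescence indicates inhibited growth.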

A short description of experiment [29]: Validation screen for small molecules that induce DNA re-replication in SW480 colon adenocarcinoma cells (AID 504364). Further: 0% is about no effect. The procedure, abridged:
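Cells are treated 48 hr with test compound, stained 40 min with Hoechst at 37 C, and scanned for nuclear fluorescence; compounds inducing re-replication increase nuclei with elevated intensity.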

Experiment [30] has as its target Voltage-gated inwardly rectifying potassium channel KCNH2 (Homo sapiens) (UniProt Q12809). Briefly: qHTS Assay for Small Molecule Inhibitors of the Human hERG Channel Activity (AID 588834).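 Further: top concentration of the series differs between compounds; on the % scale 0 is the no-effect control and ±100 the full control effect; lower thallium flux fluorescence means stronger hERG block; nearly all actives have a fitted effect of over 50% in size.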 The procedure, abridged: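 Measured: FluxOR fluorescence after thallium stimulation in U2OS cells transduced with hERG by baculovirus. Compounds pre-incubated around 10 min; medium Opti-MEM with 2% FCS. AC50 from Hill equation.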

Chain of Ferritin light chain (Equus caballus) (P02791 2-175 limits assumed): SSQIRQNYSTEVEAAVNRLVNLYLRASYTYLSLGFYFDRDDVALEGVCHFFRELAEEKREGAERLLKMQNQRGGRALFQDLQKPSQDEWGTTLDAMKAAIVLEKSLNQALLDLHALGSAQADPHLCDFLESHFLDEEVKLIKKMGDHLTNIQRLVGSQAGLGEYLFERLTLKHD
Chain of Transient receptor potential cation channel subfamily V member 1 (Homo sapiens) (Q8NER1 whole entry, looked up): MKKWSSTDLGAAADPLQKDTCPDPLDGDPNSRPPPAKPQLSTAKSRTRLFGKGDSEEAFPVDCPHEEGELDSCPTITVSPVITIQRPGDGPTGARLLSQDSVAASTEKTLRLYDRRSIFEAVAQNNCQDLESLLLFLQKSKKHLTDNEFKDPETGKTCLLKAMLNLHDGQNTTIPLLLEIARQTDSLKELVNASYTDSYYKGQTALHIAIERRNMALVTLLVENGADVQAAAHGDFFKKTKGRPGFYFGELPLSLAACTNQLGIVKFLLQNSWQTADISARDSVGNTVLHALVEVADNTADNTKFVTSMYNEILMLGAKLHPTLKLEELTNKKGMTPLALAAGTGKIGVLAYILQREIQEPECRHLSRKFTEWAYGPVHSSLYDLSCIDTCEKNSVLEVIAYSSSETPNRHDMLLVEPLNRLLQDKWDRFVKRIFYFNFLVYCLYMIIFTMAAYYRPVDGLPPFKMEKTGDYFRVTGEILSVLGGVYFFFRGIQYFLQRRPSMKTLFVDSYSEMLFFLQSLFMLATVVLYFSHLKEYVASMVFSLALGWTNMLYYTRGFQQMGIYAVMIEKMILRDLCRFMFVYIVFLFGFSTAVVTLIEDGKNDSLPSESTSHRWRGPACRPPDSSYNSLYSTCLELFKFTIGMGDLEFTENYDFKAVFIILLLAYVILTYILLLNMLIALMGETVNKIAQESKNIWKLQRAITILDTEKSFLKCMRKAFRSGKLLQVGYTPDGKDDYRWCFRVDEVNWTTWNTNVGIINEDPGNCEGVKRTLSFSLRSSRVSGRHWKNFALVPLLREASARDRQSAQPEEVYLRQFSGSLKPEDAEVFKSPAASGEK
Chain of Phenylethanolamine N-methyltransferase (Homo sapiens) (P11086 whole entry, looked up): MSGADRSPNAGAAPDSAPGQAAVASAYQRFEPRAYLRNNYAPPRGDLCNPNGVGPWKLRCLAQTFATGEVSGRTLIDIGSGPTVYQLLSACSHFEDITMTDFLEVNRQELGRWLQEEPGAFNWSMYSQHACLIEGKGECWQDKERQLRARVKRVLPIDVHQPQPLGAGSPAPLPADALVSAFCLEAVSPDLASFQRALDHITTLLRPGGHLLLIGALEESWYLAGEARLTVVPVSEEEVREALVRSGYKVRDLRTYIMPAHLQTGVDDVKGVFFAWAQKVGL
Chain of Galactokinase (Homo sapiens) (P51570 whole entry, looked up): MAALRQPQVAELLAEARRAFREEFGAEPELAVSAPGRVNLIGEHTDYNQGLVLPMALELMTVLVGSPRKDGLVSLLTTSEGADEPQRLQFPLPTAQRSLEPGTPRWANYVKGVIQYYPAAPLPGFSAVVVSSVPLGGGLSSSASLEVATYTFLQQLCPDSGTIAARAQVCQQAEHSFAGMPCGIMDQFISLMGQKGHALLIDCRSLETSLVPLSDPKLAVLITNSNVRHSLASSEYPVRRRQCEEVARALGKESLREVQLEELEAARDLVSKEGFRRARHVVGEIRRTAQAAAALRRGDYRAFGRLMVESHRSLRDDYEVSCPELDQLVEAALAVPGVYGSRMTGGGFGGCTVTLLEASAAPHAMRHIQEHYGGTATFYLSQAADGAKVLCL
Chain of M-phase phosphoprotein 8 (Homo sapiens) (Q99549 whole entry, looked up): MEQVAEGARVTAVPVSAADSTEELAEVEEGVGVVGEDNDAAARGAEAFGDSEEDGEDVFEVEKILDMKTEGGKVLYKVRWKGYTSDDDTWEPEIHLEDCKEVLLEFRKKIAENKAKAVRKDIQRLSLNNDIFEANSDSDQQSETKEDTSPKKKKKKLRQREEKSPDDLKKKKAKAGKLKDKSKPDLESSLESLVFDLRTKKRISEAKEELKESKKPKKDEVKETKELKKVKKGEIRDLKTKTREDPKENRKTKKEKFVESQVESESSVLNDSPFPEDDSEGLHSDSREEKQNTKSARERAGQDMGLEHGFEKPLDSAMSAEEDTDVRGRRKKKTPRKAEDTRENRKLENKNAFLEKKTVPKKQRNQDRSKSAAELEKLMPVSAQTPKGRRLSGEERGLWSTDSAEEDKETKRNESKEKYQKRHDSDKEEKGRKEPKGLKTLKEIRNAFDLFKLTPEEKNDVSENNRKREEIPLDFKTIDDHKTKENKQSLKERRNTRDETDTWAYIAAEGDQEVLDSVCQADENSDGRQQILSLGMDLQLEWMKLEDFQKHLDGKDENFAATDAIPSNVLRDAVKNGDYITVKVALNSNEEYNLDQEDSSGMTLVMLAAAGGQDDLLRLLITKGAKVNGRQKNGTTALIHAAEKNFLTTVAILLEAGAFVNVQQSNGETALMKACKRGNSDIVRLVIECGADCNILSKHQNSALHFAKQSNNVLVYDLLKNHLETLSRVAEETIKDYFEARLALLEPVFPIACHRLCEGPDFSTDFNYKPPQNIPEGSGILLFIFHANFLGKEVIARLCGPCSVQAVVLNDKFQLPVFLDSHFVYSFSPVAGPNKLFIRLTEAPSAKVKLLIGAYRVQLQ
Chain of Catechol O-methyltransferase (Homo sapiens) (P21964 whole entry, looked up): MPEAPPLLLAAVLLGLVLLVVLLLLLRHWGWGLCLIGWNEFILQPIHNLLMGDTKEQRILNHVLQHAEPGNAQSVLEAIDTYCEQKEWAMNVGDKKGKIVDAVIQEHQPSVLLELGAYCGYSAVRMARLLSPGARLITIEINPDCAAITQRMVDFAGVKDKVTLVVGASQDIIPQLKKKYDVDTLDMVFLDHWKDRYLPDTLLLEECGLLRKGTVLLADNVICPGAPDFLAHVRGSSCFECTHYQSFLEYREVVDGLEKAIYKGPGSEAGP
Chain of Thyrotropin receptor (Homo sapiens) (P16473 whole entry, looked up): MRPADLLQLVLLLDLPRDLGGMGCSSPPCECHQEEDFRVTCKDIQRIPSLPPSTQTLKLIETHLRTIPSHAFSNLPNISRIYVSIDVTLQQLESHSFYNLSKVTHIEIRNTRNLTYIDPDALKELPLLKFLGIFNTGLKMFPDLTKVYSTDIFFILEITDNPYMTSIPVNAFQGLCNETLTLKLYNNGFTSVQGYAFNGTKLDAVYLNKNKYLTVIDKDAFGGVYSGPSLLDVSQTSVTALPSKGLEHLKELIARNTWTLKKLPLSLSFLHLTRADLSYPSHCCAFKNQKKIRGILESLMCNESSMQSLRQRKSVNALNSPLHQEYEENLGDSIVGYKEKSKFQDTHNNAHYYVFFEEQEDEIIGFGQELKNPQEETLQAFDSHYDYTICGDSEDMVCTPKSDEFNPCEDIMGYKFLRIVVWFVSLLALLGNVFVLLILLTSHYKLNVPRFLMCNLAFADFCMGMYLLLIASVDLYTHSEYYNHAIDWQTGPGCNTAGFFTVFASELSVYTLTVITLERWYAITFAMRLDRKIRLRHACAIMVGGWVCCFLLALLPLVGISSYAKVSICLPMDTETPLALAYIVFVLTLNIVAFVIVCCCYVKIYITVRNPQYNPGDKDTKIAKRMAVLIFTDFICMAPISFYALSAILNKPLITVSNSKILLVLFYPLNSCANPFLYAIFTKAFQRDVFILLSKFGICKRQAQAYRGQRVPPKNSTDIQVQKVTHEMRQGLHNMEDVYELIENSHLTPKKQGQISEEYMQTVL
Chain of ATP-dependent DNA helicase Q1 (Homo sapiens) (P46063 whole entry, looked up): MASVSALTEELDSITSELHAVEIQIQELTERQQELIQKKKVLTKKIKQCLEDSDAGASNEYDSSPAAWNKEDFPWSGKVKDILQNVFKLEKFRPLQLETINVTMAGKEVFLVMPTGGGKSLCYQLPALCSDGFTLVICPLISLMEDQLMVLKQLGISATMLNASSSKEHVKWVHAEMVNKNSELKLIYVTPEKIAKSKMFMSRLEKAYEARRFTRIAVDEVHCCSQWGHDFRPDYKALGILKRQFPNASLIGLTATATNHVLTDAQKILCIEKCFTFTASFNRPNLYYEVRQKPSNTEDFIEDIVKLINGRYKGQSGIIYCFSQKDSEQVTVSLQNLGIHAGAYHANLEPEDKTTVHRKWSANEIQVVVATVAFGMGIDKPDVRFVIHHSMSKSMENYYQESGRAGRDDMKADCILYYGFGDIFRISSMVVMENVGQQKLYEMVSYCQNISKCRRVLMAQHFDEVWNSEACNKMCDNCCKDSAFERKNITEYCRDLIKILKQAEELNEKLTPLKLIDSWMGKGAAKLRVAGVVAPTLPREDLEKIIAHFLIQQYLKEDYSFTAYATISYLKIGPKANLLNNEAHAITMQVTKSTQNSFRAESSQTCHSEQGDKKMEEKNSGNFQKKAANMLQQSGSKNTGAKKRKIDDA
Chain of DNA repair nuclease/redox regulator APEX1 (Homo sapiens) (P27695 whole entry, looked up): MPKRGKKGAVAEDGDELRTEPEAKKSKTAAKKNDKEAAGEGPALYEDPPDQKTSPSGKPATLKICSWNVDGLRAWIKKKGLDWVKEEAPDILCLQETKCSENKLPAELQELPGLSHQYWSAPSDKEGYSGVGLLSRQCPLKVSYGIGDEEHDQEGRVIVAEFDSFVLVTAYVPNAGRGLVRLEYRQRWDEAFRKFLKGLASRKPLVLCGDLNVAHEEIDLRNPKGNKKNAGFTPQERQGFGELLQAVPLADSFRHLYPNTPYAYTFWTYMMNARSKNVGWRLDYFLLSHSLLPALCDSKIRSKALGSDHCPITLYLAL
Chain of Nicotinamide N-methyltransferase (Homo sapiens) (P40261 whole entry, looked up): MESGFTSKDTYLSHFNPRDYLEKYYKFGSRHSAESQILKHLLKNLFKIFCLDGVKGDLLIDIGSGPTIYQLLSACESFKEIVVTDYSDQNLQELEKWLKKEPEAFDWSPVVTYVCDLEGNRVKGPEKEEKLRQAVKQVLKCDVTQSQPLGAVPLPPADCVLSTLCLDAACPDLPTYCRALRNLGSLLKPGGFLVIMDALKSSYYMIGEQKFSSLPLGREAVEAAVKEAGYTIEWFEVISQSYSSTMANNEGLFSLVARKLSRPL

For `O=c1ccc2ccc3occc3c2o1`, the Potency result in experiment [1] was “inactive”.
For the compound `COc1ccc(-c2cc3c(cn2)CN(C)CCN3)cn1`, the activity in experiment [2] was 1.58%; in experiment [4] it was -5.95%; in experiment [5], -1.09%. Moreover, in [3], the activity change, negative = inhibition is -1.54% [at 114 µM].
For `Oc1cc2c(cc1O)[C@H]1c3ccccc3CNC1CC2` (stereo not given in full), the Potency entry in [6], in [8], in experiment [15] and in experiment [17] was “inactive” each time. Besides, the outcome in [7], in [16], in [19], in [20] and in experiment [21] was “inactive” in each case. The Potency in experiment [9] is 10 µM (active); in experiment [10] it was 12.6 µM (active); in experiment [11] it was 11.2 µM (active); in experiment [12] it was 8.91 µM (active); in [13] it was 10 µM (active); in experiment [14], 11.2 µM (active). In addition, the Potency in experiment [18] was 25.1 µM (active).
In the case of `O=C1NC(=O)N(Cc2ccc(F)cc2)C(=O)/C1=C\c1ccoc1`, the Potency result in experiment [22] and in experiment [23] was “inactive” each time. Further, in experiment [24], the outcome is “inactive”.
For the compound `C[C@@H]1O[C@@H](O[C@H]2C[C@@H](O)[C@]3(CO)[C@H]4[C@H](O)C[C@]5(C)[C@@H]([C@@H]6COC(=O)C6)CC[C@]5(O)[C@@H]4CC[C@]3(O)C2)[C@H](O)[C@H](O)[C@H]1O`, the Potency entry in [6], in experiment [8], in experiment [10], in [25], in experiment [11] and in experiment [12] was “inactive” in each case. In addition, the Potency result in [13], in [15], in experiment [27], in experiment [28], in experiment [18] and in experiment [30] was “inactive” in each case. Further, the outcome in experiment [7], in [26], in experiment [16], in experiment [19], in experiment [20] and in experiment [21] was “inactive” each time. The outcome in experiment [29] was “inactive”. Besides, the Potency in [17] is 1.58 µM (active).
As for `CC(=O)O[C@H]1[C@H]2[C@@H](OC(=O)Cc3ccccc3)[C@@H](C)C[C@]2(OC(C)=O)C(=O)/C(C)=C/[C@@H]2[C@H](CC[C@@]13CO3)C2(C)C`, the Potency result in experiment [1] is “inactive”.
For `CC[C@H]1CN2CC[C@H]1C[C@@H]2CNCc1ccc(-c2ccccc2)cc1`, the results for the activity in experiment [2], in [4] and in experiment [5] were 3.75%, 4.25% and -4.01%, respectively. Also, the activity change, negative = inhibition in experiment [3] is 4.44%.
Take `CCCC(=O)O[C@H]1CN2CC[C@H](O)[C@@H]2[C@@H](O)[C@@H]1O`: the Potency entry in [1] is “inactive”.
